Experimental findings from PubChem BioAssay (NCI) are described below.

The structures appear in SMILES notation. This is part of a sample that, as a whole, favours compounds with a hit. Of some 83,000 tested, about 20% had one in any assay.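 Results are percent growth after 48 hours of single-concentration exposure. 100 means growth as in untreated cells, lower positive values show inhibition; negative values down to -100 show cell death.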 Values without a mark were called inactive. Calls of active or inactive are those of the source.

The test system of this test is CAKI-1 renal. Nature of the test: NCI-60 one-dose screen, 48 h (100 = growth as untreated, 0 = no growth, -100 = all killed). Particulars: 10 µM unless noted. As to the method: Growth inhibition of the CAKI-1 human tumor cell line is measured as a screen for anti-cancer activity. Cells are grown in 96 well plates and exposed to the test compound for 48 hours. Compounds are tested at a single concentration, which is 10^-5 M for most compounds. The reported endpoint is percent growth (GI% or GIPRCNT), where numbers from 0 - 100% represent growth inhibition, and numbers from -100% - 0 represent cell death. For example, a value of 40 represents 60% growth inhibition. A value of 0 means no net growth occurred over the course of the experiment. A value of -40 indicates 40% of cells at the beginning of the experiment died by the end of the experiment. A value of -100 means all cells are dead at the end of the experiment.
NCI-60 Human Tumor Cell Lines Screen was performed using the standard one-dose NCI protocol, which is described in more detail at https://dtp.cancer.gov/discovery_development/nci-60/default.htm.
Compounds with GIPRCNT values below 10 were considered active. Activity score was based on GIPRCNT using the following formula: […]
Score is 0 for GIPRCNT values of 100 or above, 50 for GIPRCNT values of 0, and 100 for GIPRCNT values of -100.
As to `NC(CO)(CO)c1ccccc1`, the growth is 96.1%.
The value for `C=CCC(OC(C)=O)c1ccc(C(C)C)cc1` (stereo not given) was 121%.
The value for `O=S1(=O)c2ccccc2Oc2ccccc21` was 92.9%; that for `CCc1ccccc1C(=O)N(CC)CC` was 99.7%; that for `OC(CCN1CCCCC1)(c1ccccc1)c1ccccc1` was 92.6%.
As to `O=C(O)CC1=CCCCC1`, the growth is 97.7%.
The value for `Cc1cc(Cl)cc(Cc2cc(Cl)cc(C)c2O)c1O` was 3.84% (active); that for `NS(=O)(=O)c1cc(=O)[nH]c(=O)[nH]1` was 111%.
The same measure for `Cc1cc(CO)c(O)c(CO)c1`: 96.8%; for `Cc1ccc(C)c(CN(C)C)c1O`: 114%.
The same measure for `CC(C)(N)CO[C@H]1C[C@H]2CC[C@@]1(C)C2(C)C`: 97%; for `O=S(=O)(O)C(C(I)I)S(=O)(=O)O`: 100%.
As to `Cc1ccccc1NC(=O)Oc1ccc(Cl)cc1C(=O)c1ccccc1`, the growth is 91.7%.
The value for `COc1cccc(N=CNc2cccc(OC)c2)c1` was 87.7%; that for `CC(=O)Nc1ccc(/C=C2\SC(=S)N(/C=C(\C(C)=O)C(N)=O)C2=O)cc1` was 98.3%.
The value for `COC(c1ccc2c(c1)OCO2)C(C)Br` (stereo not given) was 83.7%; that for `C=CC(=O)OC1CCC(C(C)(C)CC)CC1` (stereo not given) was 115%; that for `CC(=O)c1cccc(N(C)S(=O)(=O)c2ccc(C)cc2)c1` was 101%.
The value for `Cc1cc(Nc2ccc3c(c2)OCO3)c2cc3c(cc2n1)OCO3` was 19.5%; that for `C=C(OC(C)=O)c1ccccc1` was 100%; that for `CCC(=O)Oc1ccc2ccccc2c1` was 91.2%.
`CC(=O)N(C)N=Nc1ccc(C)cc1`: the growth was 98.6%.
The value for `C=CCc1cc(OC)c(OC)c(OC)c1` was 100%; that for `CC(=O)OC/C(C)=C\CC(C)COC(C)=O` (stereo not given) was 96.3%; that for `CCOC(=O)c1cc(C)[nH]c(=O)c1C#N` was 56.9%.
The value for `COc1ccc2c(ccc[n+]2C)c1` was 96.4%; that for `CC(C)N(C(=O)c1ccccc1)C(C)C` was 98.5%; that for `C=CCNC(=S)N/C=C(/C(=O)c1ccccc1)c1ccccc1` was 101%.
The value for `CCCCNc1ccc(-c2ccc(NCCCC)cc2)cc1` was 64.8%; that for `CCCc1cccc(CCC)c1NC(=O)Nc1cc(Cl)cc(Cl)c1` was 83.5%; that for `C(=C\c1ccncc1)/c1ccncc1` was 129%.
Take `CN1C(=O)NC(c2ccc(Cl)cc2)(c2ccc(Cl)cc2)C1=O`: the growth is 92.9%.
The same measure for `CN(C)c1ccc2nc3ccc(=[N+](C)C)cc-3oc2c1`: 70.3%; for `C1Cc2onc(-c3noc4c3CCC4)c2C1`: 94.5%.
The value for `CC(C)N1CC(=O)N2CSCC2C1=O` (stereo not given) was 100%.
The value for `CC(C)OCC(CCl)OC(=O)Nc1ccccc1` (stereo not given) was 98.2%; that for `C=COC(=O)CCOCC(CC)CCCC` (stereo not given) was 96.5%; that for `O=S(=O)(O)c1cccnc1` was 95.2%.
Take `NC(=S)N/N=C/c1ccc(OC(=O)COc2ccc(Cl)cc2)cn1`: the growth was 0.332% (active).
As to `O=C(OC1CCCC1)c1ccccc1Cl`, the growth is 101%.
